Experimental data from ChEMBL document CHEMBL3988442, “University of Dundee, Small-Polar-MMV Screening Library” (2021).
For some of these results: Entries with a potency or affinity are not part of this list.

Assays:
Parameters in all cases: scale not given: direction of the effect not stated beside the values
[1] = target: Protein translocase subunit SecA (Escherichia coli (strain K12)) (UniProt P10408); assay: Assay to Identify E. coli SecA ATPase Inhibitors; type: functional; details: 30 µM
[2] = target: T1, Ubiquitin-activating enzyme e1, putative (Leishmania donovani (strain BPK282A1)) (UniProt E9BSI1); assay: Leishmania donovani Ubiquitin Activating Enzyme (LdE1); type: functional; details: 30 µM
T1 sequence (whole entry): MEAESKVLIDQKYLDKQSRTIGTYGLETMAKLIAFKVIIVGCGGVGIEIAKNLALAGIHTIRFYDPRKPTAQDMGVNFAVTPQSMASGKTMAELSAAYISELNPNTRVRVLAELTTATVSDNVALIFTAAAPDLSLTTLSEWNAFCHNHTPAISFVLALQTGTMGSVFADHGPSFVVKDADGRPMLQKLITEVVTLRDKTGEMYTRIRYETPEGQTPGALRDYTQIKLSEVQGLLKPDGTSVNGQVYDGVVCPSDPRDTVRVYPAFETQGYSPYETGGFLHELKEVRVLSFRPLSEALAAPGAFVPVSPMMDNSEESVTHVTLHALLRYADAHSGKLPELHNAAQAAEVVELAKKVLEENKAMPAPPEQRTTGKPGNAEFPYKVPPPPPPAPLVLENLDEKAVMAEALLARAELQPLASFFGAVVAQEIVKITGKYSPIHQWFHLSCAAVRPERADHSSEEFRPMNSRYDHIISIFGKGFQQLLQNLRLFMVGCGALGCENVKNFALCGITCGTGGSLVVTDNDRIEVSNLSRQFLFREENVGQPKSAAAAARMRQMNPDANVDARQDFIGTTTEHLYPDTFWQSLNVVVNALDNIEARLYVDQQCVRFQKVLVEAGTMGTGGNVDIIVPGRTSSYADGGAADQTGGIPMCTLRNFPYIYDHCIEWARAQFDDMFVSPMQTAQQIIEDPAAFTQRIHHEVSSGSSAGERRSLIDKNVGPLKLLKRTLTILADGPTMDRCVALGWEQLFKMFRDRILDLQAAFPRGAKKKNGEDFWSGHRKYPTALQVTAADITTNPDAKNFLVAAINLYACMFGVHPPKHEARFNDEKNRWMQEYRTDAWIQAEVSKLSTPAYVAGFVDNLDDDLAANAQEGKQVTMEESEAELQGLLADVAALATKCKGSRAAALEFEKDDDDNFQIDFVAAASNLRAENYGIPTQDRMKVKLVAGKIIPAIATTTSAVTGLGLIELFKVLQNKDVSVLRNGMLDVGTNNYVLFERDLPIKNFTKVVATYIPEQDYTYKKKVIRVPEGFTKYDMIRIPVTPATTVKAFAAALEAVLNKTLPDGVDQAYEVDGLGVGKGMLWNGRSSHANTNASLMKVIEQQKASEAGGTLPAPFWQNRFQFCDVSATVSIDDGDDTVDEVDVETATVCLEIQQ

[3] = target: AMP-activated protein kinase, AMPK (Homo sapiens) (UniProt P54646+O43741+P54619+Q9UGJ0+Q9Y478+Q13131+Q9UGI9); assay: AMP-dependent Kinase enzyme assay. An in vitro enzyme assay that detects ADP turnover that is directly proportional to AMPK activity. This uses naive AMPK that is activated during the assay with MK-8722; type: functional; details: 30 µM
[4] = target: Sialic acid-binding Ig-like lectin 9 (Homo sapiens) (UniProt Q9Y336); assay: Hs-Siglec9 ALPHAscreen SOP 20170721; details: 10 µM
Chain of Sialic acid-binding Ig-like lectin 9 (Homo sapiens) (Q9Y336 whole entry): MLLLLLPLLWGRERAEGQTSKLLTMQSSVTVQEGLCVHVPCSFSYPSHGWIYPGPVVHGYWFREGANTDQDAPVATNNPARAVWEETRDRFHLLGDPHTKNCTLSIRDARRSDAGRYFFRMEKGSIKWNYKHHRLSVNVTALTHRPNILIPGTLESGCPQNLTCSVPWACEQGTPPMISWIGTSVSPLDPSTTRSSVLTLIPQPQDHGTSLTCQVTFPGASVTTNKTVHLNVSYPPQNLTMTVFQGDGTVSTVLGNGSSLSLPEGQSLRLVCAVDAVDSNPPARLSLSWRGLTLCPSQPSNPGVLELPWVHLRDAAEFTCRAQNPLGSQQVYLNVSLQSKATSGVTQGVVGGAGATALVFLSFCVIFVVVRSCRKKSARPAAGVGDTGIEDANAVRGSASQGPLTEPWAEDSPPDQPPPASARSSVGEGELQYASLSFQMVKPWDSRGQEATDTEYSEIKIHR

Trypanosoma cruzi = assay: Trypanosoma cruzi phosphomannomutase and mannose-1-phosphate guanylyltransferase assay; type: functional; details: 10 µM
[5] = target: T2, Arginase-2, mitochondrial (Homo sapiens) (UniProt P78540); assay: in vitro enzyme assay to detect the production of urea directly proportional to the activity of Arginase II; type: functional; details: 33.3 µM; also: in the data most compounds retested in dose-response had high values
T2 sequence (whole entry): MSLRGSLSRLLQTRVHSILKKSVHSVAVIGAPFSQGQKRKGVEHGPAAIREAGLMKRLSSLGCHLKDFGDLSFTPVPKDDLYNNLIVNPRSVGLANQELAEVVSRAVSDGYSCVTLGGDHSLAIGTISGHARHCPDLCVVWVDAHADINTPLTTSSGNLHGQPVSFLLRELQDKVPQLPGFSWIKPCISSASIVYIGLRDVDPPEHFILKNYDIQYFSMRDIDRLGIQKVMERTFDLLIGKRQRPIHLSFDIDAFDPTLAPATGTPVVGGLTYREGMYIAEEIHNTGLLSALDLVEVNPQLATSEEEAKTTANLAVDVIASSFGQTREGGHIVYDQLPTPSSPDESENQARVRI

[6] = target: T3, Proteasome subunit beta (Trypanosoma cruzi) (UniProt O96673); assay: Trypanosoma cruzi proteasome chymotrypsin-like activity (TcProtChymo) assay.; also: in the data most compounds retested in dose-response had high values; type: functional; details: 9.37 µM
T3 sequence (whole entry): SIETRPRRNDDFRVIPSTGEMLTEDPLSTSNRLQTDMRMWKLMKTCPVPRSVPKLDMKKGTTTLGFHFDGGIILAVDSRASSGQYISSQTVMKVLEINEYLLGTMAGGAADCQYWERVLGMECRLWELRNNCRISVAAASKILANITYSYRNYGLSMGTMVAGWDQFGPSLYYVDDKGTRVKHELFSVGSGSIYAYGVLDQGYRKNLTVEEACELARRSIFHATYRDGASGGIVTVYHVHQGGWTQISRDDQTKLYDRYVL

Homo sapiens = organism: Homo sapiens; assay: To identify inhibition of the IFN signalling (Jak-Stat) pathway via expression of an eGFP reporter gene under the control of an IFN-stimulated response element (ISRE) containing MxA promoter.; type: functional; details: 30 µM
[7] = target: T4, Tyrosyl-tRNA synthetase, putative (Trypanosoma cruzi (strain CL Brener)) (UniProt Q4DSP6); assay: Trypanosoma cruzi tyrosyl tRNA synthetase (TcYRS) _High Tyrosine SOP; type: functional; details: 30 µM; also: in the data most compounds retested in dose-response had high values
T4 sequence (whole entry): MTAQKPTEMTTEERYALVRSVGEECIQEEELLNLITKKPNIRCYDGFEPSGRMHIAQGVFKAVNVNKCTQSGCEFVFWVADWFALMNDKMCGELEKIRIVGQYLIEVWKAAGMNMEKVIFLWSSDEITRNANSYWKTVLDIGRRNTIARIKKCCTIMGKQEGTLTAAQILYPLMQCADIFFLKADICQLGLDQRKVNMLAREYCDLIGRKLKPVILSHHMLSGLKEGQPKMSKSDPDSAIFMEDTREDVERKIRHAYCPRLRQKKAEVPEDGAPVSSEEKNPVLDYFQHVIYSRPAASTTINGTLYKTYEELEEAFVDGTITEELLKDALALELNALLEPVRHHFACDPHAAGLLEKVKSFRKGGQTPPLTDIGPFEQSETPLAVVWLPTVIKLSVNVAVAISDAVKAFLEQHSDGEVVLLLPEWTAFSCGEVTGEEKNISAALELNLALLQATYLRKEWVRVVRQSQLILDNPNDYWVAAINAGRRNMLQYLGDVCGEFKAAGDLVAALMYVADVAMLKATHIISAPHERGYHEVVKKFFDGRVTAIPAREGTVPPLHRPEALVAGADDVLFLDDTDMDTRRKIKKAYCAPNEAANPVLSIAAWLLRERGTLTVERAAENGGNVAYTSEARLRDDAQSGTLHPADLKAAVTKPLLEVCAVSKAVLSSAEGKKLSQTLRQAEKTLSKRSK

[8] = target: T4, Tyrosyl-tRNA synthetase, putative (Trypanosoma cruzi (strain CL Brener)); assay: Trypanosoma cruzi tyrosyl tRNA synthetase (TcYRS) SOP; type: functional; details: 30 µM
[9] = target: Chromo domain-containing protein 1 (Saccharomyces cerevisiae (strain ATCC 204508 / S288c) (Baker's yeast)) (UniProt P32657); assay: ScCHD-1 Enzyme Inhibition Assay; type: functional; details: 30 µM; also: in the data most compounds retested in dose-response had high values
Chain of Chromo domain-containing protein 1 (Saccharomyces cerevisiae (strain ATCC 204508 / S288c) (Baker's yeast)) (P32657 whole entry, the tested form may be a part): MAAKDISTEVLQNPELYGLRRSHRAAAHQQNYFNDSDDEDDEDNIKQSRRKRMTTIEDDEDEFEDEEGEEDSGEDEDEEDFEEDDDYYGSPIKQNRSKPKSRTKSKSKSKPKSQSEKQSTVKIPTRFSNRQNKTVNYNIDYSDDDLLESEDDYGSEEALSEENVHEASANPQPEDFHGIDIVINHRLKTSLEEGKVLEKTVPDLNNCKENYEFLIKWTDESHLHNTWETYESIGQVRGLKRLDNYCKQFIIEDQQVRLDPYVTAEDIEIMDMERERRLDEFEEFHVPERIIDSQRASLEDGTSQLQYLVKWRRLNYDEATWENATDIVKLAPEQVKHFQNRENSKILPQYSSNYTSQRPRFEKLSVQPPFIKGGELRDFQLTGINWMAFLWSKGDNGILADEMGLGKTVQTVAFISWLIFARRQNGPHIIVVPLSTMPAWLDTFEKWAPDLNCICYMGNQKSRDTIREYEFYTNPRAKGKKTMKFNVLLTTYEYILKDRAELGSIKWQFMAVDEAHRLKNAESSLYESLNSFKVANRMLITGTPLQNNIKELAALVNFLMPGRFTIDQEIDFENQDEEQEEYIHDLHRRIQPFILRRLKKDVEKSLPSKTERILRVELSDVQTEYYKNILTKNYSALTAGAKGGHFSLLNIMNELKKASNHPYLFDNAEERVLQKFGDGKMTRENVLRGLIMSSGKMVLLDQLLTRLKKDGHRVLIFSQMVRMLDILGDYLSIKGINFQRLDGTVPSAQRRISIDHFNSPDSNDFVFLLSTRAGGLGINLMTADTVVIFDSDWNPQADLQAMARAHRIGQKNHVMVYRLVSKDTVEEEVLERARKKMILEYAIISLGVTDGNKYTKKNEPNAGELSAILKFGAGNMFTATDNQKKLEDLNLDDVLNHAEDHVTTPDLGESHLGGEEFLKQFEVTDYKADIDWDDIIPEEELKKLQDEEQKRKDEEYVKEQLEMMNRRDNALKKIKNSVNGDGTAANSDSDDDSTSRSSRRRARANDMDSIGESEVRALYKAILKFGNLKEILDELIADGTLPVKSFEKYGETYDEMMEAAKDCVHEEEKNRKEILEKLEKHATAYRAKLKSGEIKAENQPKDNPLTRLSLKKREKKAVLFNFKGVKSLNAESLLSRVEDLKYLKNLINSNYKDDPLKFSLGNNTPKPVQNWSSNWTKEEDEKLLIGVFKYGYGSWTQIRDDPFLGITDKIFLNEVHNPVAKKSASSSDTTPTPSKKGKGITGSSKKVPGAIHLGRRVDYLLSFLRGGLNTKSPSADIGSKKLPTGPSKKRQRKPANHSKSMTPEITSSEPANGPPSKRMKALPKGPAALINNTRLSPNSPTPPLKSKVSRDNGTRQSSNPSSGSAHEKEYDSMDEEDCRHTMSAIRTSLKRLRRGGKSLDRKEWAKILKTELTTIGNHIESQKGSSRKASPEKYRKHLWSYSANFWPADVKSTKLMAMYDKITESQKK

Chain of Protein translocase subunit SecA (Escherichia coli (strain K12)) (P10408 whole entry): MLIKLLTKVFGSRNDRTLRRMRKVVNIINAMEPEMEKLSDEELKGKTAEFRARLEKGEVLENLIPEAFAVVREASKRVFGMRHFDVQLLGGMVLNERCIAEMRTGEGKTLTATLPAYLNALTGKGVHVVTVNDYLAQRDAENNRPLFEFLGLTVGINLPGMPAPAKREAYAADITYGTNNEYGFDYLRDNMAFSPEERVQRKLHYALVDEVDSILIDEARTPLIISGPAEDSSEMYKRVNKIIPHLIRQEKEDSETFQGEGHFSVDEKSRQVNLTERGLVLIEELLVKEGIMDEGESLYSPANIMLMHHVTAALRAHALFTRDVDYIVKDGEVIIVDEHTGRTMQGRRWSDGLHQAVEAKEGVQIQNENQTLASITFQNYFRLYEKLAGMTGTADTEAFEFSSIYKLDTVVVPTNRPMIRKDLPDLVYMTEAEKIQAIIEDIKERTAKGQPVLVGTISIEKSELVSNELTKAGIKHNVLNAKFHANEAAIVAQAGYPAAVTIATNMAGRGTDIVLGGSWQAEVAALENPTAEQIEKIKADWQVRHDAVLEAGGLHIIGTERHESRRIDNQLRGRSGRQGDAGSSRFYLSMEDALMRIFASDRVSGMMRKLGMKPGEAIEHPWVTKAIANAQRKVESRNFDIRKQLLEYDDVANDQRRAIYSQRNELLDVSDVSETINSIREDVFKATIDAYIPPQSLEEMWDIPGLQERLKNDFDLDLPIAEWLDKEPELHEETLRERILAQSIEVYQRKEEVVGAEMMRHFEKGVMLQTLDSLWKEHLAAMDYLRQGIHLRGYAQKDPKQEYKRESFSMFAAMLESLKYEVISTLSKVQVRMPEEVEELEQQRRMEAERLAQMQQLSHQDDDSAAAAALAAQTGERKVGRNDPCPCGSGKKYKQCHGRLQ

Row | Compound | Percent Effect [1] [%] | Percent Effect [2] [%] | Percent Effect [3] [%] | Percent Effect [4] [%] | Percent Effect (Trypanosoma cruzi) [%] | Percent Effect [5] [%] | Percent Effect [6] [%] | Percent Effect (Homo sapiens) [%] | Percent Effect [7] [%] | Percent Effect [8] [%] | Percent Effect [9] [%]
1 | CCN(CC1CN(Cc2ncc(C)o2)CCO1)c1cccnn1 (stereo not given) | -4.91 | -2.67 | -8.97 | 2.4 | 5.16 | 2.6 | 12.2 | 12 | 7.1 | 6.17 | -0.756
2 | CN(CC1(O)CCCN(c2ccccn2)C1)C(=O)Cc1ccsc1 (stereo not given) | -5.09 | 4.05 | 12 | 3.61 | -0.198 | -1.62 | -2.18 | -8.8 | 6.45 | 9.09 | 3.9
3 | CN1CCCN(C(=O)NCc2csc(Br)c2)CC1 | -5.63 | 10.8 | -0.581 | 13.3 | 0.0929 | 3.88 | 3.05 | 15.4 | 6.93 | 18.3 | -0.533
4 | O=C(c1cccc2c1OCCO2)N1CCCC(n2ccnc2)C1 (stereo not given) | -2.67 | 5.26 | 2.73 | -0.188 | -9.77 | 3.45 | 2.17 | 13.9 | 3.43 | 4.88 | 3.23
5 | Cc1nc(C)n(C2CCCN(C(=O)c3ccccc3C)C2)n1 (stereo not given) | -0.244 | 18.2 | -0.257 | -8.82 | -0.881 | 7.37 | 12.5 | 12.5 | 7.62 | 11.8 | -10
6 | FC(F)(F)c1cccc(C2(CNCc3ccncc3)CCOCC2)c1 | -0.743 | 10.8 | -6.5 | -1.68 | -2.34 | -1.67 | 13.9 | 23.6 | 7.92 | 11 | 16.9
7 | CN(C)c1ncccc1CNC(=O)N1CCCC1c1ccsc1 (stereo not given) | -9.33 | 18.2 | -4.46 | 4.94 | -2.43 | 0.712 | 2.2 | 1.32 | 5.83 | 14.6 | -6.19
8 | CN(C)C(=O)Cc1nc(CN2CCOC(Cn3cccn3)C2)cs1 (stereo not given) | 1.53 | 0 | -0.58 | -0.357 | -1.46 | 0 | 10.6 | -2.04 | 0 | 0 | 1.28
9 | CCN(C(=O)CS(=O)(=O)Cc1cc(Cl)c2c(c1)OCCCO2)C1CC1 | 2.17 | 5.06 | -1.41 | -13.2 | -7.84 | 5.32 | 7.62 | 8.01 | 3.45 | 16.5 | -6.8
10 | CC(C)c1nc(N2CC(N3CCCCC3C)C2)c2cnn(C)c2n1 (stereo not given) | -7.05 | -2.74 | -1.43 | -2.38 | -7.14 | -2 | 4.54 | 4.43 | -3.12 | 8.64 | -2.78
11 | O=S(=O)(Cc1ccccc1F)NCCCN1CCCCC1 | -5.56 | 2.67 | -0.488 | 18.2 | 1.66 | -1.04 | 3.49 | -24.3 | 1.64 | 1.24 | -4.29
12 | CCS(=O)(=O)N1CCc2ccc(NC(=O)Nc3ccc(F)cc3F)cc21 | -3.73 | 7.79 | 2.67 | -0.508 | 8.58 | -3.23 | 23 | -1.71 | -2.12 | 6.41 | -9.26
13 | CC(C)COCC(NC(=O)c1cc[nH]n1)c1ccco1 (stereo not given) | -5.65 | 24.3 | -9.5 | 15.5 | 1.79 | -13.6 | 5.59 | 19.5 | 4.43 | 18.5 | -12.3
14 | CC(C)CS(=O)(=O)N1C[C@H]2C[C@H](C(=O)NCc3ccccc3)[C@@H](C1)O2 | 1.12 | 9.33 | 4.22 | -2.68 | -10 | 0.88 | 13.3 | 2.72 | 3.17 | 2.56 | -5.74
15 | Cn1ccc(CN2CCC(COC3CCCC3)CC2)cc1=O | -2 | -59.5 | -8.16 | 2.17 | 2.15 | 3.66 | 11.2 | 26.8 | -10.4 | 17.7 | -25.3
16 | CCNC(=O)c1nnn(Cc2ccccc2)c1OC | -3.93 | 1.33 | 3.51 | 5.7 | -0.197 | -8.63 | 7.95 | -9.5 | 5.29 | 7.69 | -2.11
17 | Cn1ncc2c1C(COCC1CC1)CN(Cc1ccc(F)cc1)C2 (stereo not given) | -0.87 | 18.9 | 3.73 | -11.9 | -1.07 | 0.955 | 8.12 | 23.2 | 2.16 | 15.4 | -6.67
18 | Cc1ccccc1CSCCn1nc2ccccn2c1=O | -1.42 | 15.6 | 7.92 | -4.64 | -2.06 | 4 | 10.9 | 18.9 | 4.76 | 18.8 | -32.9
19 | CC[C@@H]1N(CC2CC2)CCC[C@]12CCC(=O)N2CCOC | -3.03 | 8 | 5.19 | 4.35 | 0.772 | -53.9 | 5.47 | -8.94 | 5.21 | 0 | -4.58
20 | CCc1ccc(S(=O)(=O)Nc2cc(OC)c(OC)cc2C(=O)O)s1 | -4.39 | 13.2 | 5.52 | -13.6 | -8.12 | 2.16 | 8.54 | 8.65 | -7.39 | -1.24 | -5.49
